Experimental data published in ChEMBL document CHEMBL3988442, “University of Dundee, Small-Polar-MMV Screening Library” (2021).

Assays:
[1] = molecular target: T1, Aspartate--tRNA(Asp/Asn) ligase (Mycobacterium tuberculosis (strain ATCC 25618 / H37Rv)) (UniProt P9WFW3); assay: Assay for Asp RNA synthetase-1 from Mycobacterium tuberculosis; assay type: functional; parameters: scale not given: direction of the effect not stated beside the values; settings: 30 µM; note: in the data most compounds retested in dose-response had high values
T1 sequence (whole entry): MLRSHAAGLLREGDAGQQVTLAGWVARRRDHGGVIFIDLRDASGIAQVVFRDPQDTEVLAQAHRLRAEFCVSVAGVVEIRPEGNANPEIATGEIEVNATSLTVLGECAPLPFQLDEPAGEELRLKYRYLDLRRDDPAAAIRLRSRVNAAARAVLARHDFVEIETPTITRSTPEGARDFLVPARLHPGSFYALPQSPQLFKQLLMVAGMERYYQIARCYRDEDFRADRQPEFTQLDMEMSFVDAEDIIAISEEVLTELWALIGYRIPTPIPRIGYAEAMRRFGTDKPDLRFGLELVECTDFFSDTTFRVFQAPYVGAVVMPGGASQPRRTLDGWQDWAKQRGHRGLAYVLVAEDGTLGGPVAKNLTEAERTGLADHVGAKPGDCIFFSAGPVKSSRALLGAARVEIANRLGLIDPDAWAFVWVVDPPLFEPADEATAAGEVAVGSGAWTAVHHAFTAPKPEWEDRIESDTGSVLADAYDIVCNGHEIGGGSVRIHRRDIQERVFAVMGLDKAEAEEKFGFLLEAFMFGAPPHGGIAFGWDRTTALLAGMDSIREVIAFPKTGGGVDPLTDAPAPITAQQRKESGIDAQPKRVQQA

[2] = molecular target: Shiga toxin 2 (Escherichia coli O157:H7) (UniProt P09385+P09386); assay: E. coli 0.157:H7 Shiga Toxin SOP - stx2 screening assay; assay type: functional; parameters: scale not given: direction of the effect not stated beside the values; settings: 30 µM

CS(=O)(=O)N1CCC2(CC1)CC(CC(=O)N1CCCC1)c1ccccc12 (centres undefined)
Percent Effect [1]: 5.87% | Percent Effect [2]: 8.75%

Cc1nn(C)c(N2CCOCC2)c1CNC(C)c1ccco1 (centres undefined)
Percent Effect [1]: -3.01% | Percent Effect [2]: 5.98%

COc1ccccc1-c1cc(C(F)(F)F)c2c(C)nn(CC(=O)O)c2n1
Percent Effect [1]: 3.1% | Percent Effect [2]: -13.7%

c1ncn(CC2CN(Cc3noc(C4CC4)n3)CCO2)n1 (centres undefined)
Percent Effect [1]: 0.367% | Percent Effect [2]: -20.8%

Cn1cnc(-c2cc(C(=O)N3CCOCC3)c3ccccn23)c1
Percent Effect [1]: 1.18% | Percent Effect [2]: -6.75%

COc1cc2nc(C)n(CC(=O)O)c(=O)c2cc1OC
Percent Effect [1]: 1.68% | Percent Effect [2]: -6.96%

CC(c1cccc(S(N)(=O)=O)c1)N(C)CCOc1ccccc1 (centres undefined)
Percent Effect [1]: 0.185% | Percent Effect [2]: -29.3%

CS(=O)(=O)N1CC[C@H]2[C@H](C[C@@H](Cn3cncn3)N2CC2CC2)C1
Percent Effect [1]: 10.1% | Percent Effect [2]: -8.81%

COCCc1noc(CNCC2CCCN2c2cccnn2)n1 (centres undefined)
Percent Effect [1]: 4.93% | Percent Effect [2]: -3.58%

CC(C)(C)c1n[nH]c(C2CN(C(=O)CCC3CC3)CCO2)n1 (centres undefined)
Percent Effect [1]: -3.75% | Percent Effect [2]: 11.1%

CC(=O)N1CCN(C(=O)c2cc(-n3cnnn3)ccc2Cl)CC1
Percent Effect [1]: -1.41% | Percent Effect [2]: -21.8%

Cc1ccc2c(c1)c(CNC(=O)C1CC(=O)N(C3CCCC3)C1)nn2C (centres undefined)
Percent Effect [1]: 4.05% | Percent Effect [2]: -18%

O=C(c1cscn1)N1CC[C@]2(C[C@@H](OCCN3CCCC3)CO2)C1
Percent Effect [1]: -3.81% | Percent Effect [2]: -17.4%

O=c1cc(Cn2ccnc2)nc2n1CCCN(Cc1ccsc1)C2
Percent Effect [1]: -0.029% | Percent Effect [2]: -13.8%

Cc1nn(C)c(N(C)C)c1CNCC(O)COc1ccccc1 (centres undefined)
Percent Effect [1]: -5.92% | Percent Effect [2]: -12%

COc1ccc(C)cc1CSCCn1nc2ccccn2c1=O
Percent Effect [1]: -3.83% | Percent Effect [2]: 6.71%

Cc1ccccc1-c1cncc(C2CCN(C)CC2)n1
Percent Effect [1]: 2.52% | Percent Effect [2]: -4.06%

CCc1ncncc1C(=O)N1CCOC(c2nc(C)n[nH]2)C1 (centres undefined)
Percent Effect [1]: -4.06% | Percent Effect [2]: 0.443%

CC(C)C(C(=O)N1CCC(N(C)c2cccnn2)CC1)n1cncn1 (centres undefined)
Percent Effect [1]: -3.21% | Percent Effect [2]: 11.4%

CCOc1ccnc(N2CCN(C(=O)c3cn[nH]c3CC)CC2)n1
Percent Effect [1]: -1.77% | Percent Effect [2]: 5.02%

O=C(Cn1nc(-c2ccc(F)cc2)oc1=O)NCc1ccc(F)cc1
Percent Effect [1]: -2.48% | Percent Effect [2]: 32.8%

COc1ccc(CN(Cc2cncn2C)CC2CCCO2)cc1OC (centres undefined)
Percent Effect [1]: 4.27% | Percent Effect [2]: 10.9%

O=C(NCC1CC1)N1CCN(Cc2ccc3c(c2)OCCO3)CC1
Percent Effect [1]: 0.365% | Percent Effect [2]: 16.2%

Cc1cnn(CC2CCCN2C(=O)c2cc(Cl)ccc2F)c1 (centres undefined)
Percent Effect [1]: 1.32% | Percent Effect [2]: -18.5%

Cc1ccc(CN2Cc3nnn(C)c3C(COCCN(C)C)C2)s1 (centres undefined)
Percent Effect [1]: -3% | Percent Effect [2]: -6.76%

CC(=O)NC(C)(C)C(=O)Nc1ncc(Cc2ccc(C)c(F)c2)s1
Percent Effect [1]: -1.27% | Percent Effect [2]: -15.4%

Cc1nc(C)n(CC2CN(Cc3cccnc3)CCO2)n1 (centres undefined)
Percent Effect [1]: 5.17% | Percent Effect [2]: 26.5%

COc1cc(C(=O)NS(=O)(=O)c2cccc(C#N)c2)cc(Cl)c1OC
Percent Effect [1]: 0.845% | Percent Effect [2]: 3.59%

Cn1c(Cn2ccnc2)nnc1C1CCCN(C2CCCCC2)C1 (centres undefined)
Percent Effect [1]: -2.02% | Percent Effect [2]: -14.9%

Cc1cc(-c2cnc(N3CCNC(=O)C3)nc2-c2cccnc2C)on1
Percent Effect [1]: -4.46% | Percent Effect [2]: -9.56%

CCc1nc(CN2CCN(C(=O)CCc3ccccc3)CC2)cs1
Percent Effect [1]: -4.18% | Percent Effect [2]: -33.2%

CC(C)c1nc(C2CCCN(C(=O)CCCn3cncn3)C2)no1 (centres undefined)
Percent Effect [1]: 9.5% | Percent Effect [2]: 9.71%

COC(=O)CCc1c(C)nc2cc(O)nn2c1C
Percent Effect [1]: -3.67% | Percent Effect [2]: -37.6%

CC(C)C(=O)N1CCC2(CCCN(CCOc3ccccc3)C2)C1 (centres undefined)
Percent Effect [1]: 2.32% | Percent Effect [2]: 10.8%

COC(=O)CC(c1cnn(C)c1)c1oc(C)cc(=O)c1O (centres undefined)
Percent Effect [1]: -0.166% | Percent Effect [2]: -13.2%

COc1c(C2CCCN2C(=O)c2cncnc2C)c(C)nn1C (centres undefined)
Percent Effect [1]: 4.44% | Percent Effect [2]: -11.2%

O=C(Cn1ccc2ccc(Br)cc21)NC[C@@H]1CCCN2CCCC[C@H]12
Percent Effect [1]: -3.66% | Percent Effect [2]: -42.1%

CCN(CC)c1ccc(NS(=O)(=O)c2cncc(F)c2)cn1
Percent Effect [1]: 1.66% | Percent Effect [2]: -27.3%

Cc1cnn(C2CCCN(C(=O)c3ccc(N(C)C)nn3)C2)c1 (centres undefined)
Percent Effect [1]: -1.49% | Percent Effect [2]: -0.265%

Cc1nn(C)c(N(C)C)c1CNCCNS(C)(=O)=O
Percent Effect [1]: -4.66% | Percent Effect [2]: 17.7%

CN1CCN(Cc2cscn2)CC(C(=O)N(C)C)C1 (centres undefined)
Percent Effect [1]: -6.57% | Percent Effect [2]: -14.6%

Clc1ccc2oc(C3CCN(Cc4cccnc4)CC3)nc2c1
Percent Effect [1]: 1.26% | Percent Effect [2]: -46.7%

Cc1cnn(CC2CCCN2C(=O)Cc2n[nH]c3ccccc23)c1 (centres undefined)
Percent Effect [1]: -2.71% | Percent Effect [2]: 12.2%

c1cnnc(N2CCCC2CNc2ncnc3c2CCC3)c1 (centres undefined)
Percent Effect [1]: -0.597% | Percent Effect [2]: 2.94%

COCCN(Cc1ccoc1)C(=O)c1ccccc1Cl
Percent Effect [1]: 2.46% | Percent Effect [2]: 6.17%

O=C(NCCCOCC1CCCO1)c1cccnc1N1CCCC1 (centres undefined)
Percent Effect [1]: -1.51% | Percent Effect [2]: -14.1%

C1CC(NCc2nc(C3CC3)no2)CN(Cc2noc(C3CC3)n2)C1 (centres undefined)
Percent Effect [1]: -2.94% | Percent Effect [2]: 13.3%
